High-throughput results deposited in PubChem by DiRusso Lab, Biochemistry Department, University of Nebraska.
The entries come from a sample that favours hits as a whole.
Algae TAG accum = inducers of TAG accumulation in Chlamydomonas, primary screen, qHTS, Chlamydomonas reinhardtii. Nile Red fluorescence, 72 h. calls only at 10 µM (by protocol). hit rate 0.84% among 44,000. AID 1159537, 2015; call rule not given here;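 further: hits raise Nile Red signal meaning more stored TAG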
Calls only; - = inactive; + = active, no number.

SMILES	Algae TAG accum
O=[N+]([O-])c1ccc(N2CCN(Cc3ccccc3)CC2)nc1	-
CCN(CC)CC#Cc1ccc(C#CCN(CC)CC)cc1	+
O=[N+]([O-])c1ccc(C(O)CN2CCN(Cc3ccccc3)CC2)cc1 (stereo not given)	+
COc1ccc(CCC(=O)Nc2sc3c(c2C(N)=O)CCCCCC3)cc1	-
Clc1cccc(N2CCN(Cc3cccs3)CC2)c1	-
O=C(Nc1ccc(Cl)cc1F)c1ccc(C(=O)Nc2ccc(Cl)cc2F)cc1	-
O=[N+]([O-])c1ccc(OCC(O)CN(C2CCCCC2)C2CCCCC2)cc1 (stereo not given)	-
COc1cccc(NC(=O)Nc2ccc(Cl)c(Cl)c2)c1	-
O=C(CN1CCOCC1)NC12CC3CC(CC(C3)C1)C2	-
O=C(Nc1ccc2c(c1)OCO2)c1ccc2c(c1)OCO2	-
CC(C)(C)c1ccc(OCC(O)CN)cc1 (stereo not given)	-
CCOc1ccc(CN2CCN(c3ccc([N+](=O)[O-])cc3)CC2)cc1	+
Cc1cc(C)n(CC(O)COc2ccc(C(C)C)c(C)c2)n1 (stereo not given)	-
Cc1ccc(CC2CC(=O)N(c3ccc(F)cc3)C2=O)cc1 (stereo not given)	-
COc1ccc(CN(C)C2CCN(C)CC2)c(OC)c1OC	-
COc1ccc(OC)c(CN2CCN(Cc3ccc([N+](=O)[O-])cc3)CC2)c1	+
Cn1cccc1CN1CCN(Cc2ccco2)CC1	-
O=C(Nc1ccc2nc(-c3ccccn3)c(-c3ccccn3)nc2c1)N1CCCC1	-
Cc1ccc(NS(=O)(=O)c2ccc([N+](=O)[O-])cc2)cc1	-
CCOc1ccccc1C(=O)NCCNC(=O)c1ccccc1OCC	-
Cc1cc(-c2ccc(NC(=O)c3ccco3)c(C)c2)ccc1NC(=O)c1ccco1	-
NC(=O)C1CCN(C(=O)c2ccc(CN3CCc4ccccc4C3)cc2)CC1	-
Cc1cc(C)c(NC(=O)COc2ccccc2C)c(Cl)c1	-
CCN1CCC(N2CCN(C=O)CC2)CC1	-
Cc1ccc(OCCCCN2CCCC2)c(Br)c1	+
SMILES	Algae TAG accum
CC(C)c1ccc(CN(C)C2CCN(C)CC2)cc1	-
O=C(Nc1ccc2c(c1)oc1ccccc12)c1ccco1	-
O=C(NCc1ccccc1)C(=O)Nc1ccc(Cl)cc1	-
CCc1ccc(CN(C)C2CCN(C)CC2)cc1	+
Cc1ccc(CN(C)C2CCN(C)CC2)s1	+
COc1ccc(OC)c(CN2CCN(Cc3ccc(OC)c(OC)c3)CC2)c1	-
O=C(COc1ccc(Cl)cc1)Nc1ccc(Br)cc1	-
COc1cc(NC(=O)COc2ccc(C)c(C)c2)cc(OC)c1	-
CC(=O)Nc1ccc(OCC(=O)Nc2cc(Cl)cc(Cl)c2)cc1	+
CCOc1ccccc1C(=O)Nc1sc2c(c1C#N)CCCC2	-
COc1cccc(CNc2cccc(Cl)c2C)c1	-
O=[N+]([O-])c1ccc(CN2CCC(N3CCCCC3)CC2)cc1	-
O=C(NC1CCCCCC1)c1ccc([N+](=O)[O-])cc1	-
CCC(=O)c1ccc(N2CCN(C(C)=O)CC2)c(F)c1	-
CN1CCN(CCCc2ccccc2)CC1	-
COc1ccc(-c2cn3c4ccccc4nc3n2CCCN2CCCC2)cc1	-
COc1ccc(N2CCN(C(=O)c3ccc(CN4CCc5ccccc5C4)cc3)CC2)cc1	-
COc1cc(/C=C(\C#N)[N+](=O)[O-])ccc1O	-
c1ccc(N2CCN(CC3CCCCC3)CC2)cc1	+
CCCCN(C)C1CCN(Cc2ccccc2)CC1	-
Cc1ccc(OCCCCN2CCOCC2)cc1	+
O=C(Nc1scc(-c2cccs2)c1C(=O)O)c1cccs1	-
Cc1cc(Cl)c(OCCOCCn2ccnc2)c(Br)c1	-
Cc1ccc(NS(=O)(=O)c2ccc(NS(C)(=O)=O)cc2)c(C)c1	-
CCCCOC(=O)Nc1ccc([N+](=O)[O-])cc1OC	-
SMILES	Algae TAG accum
Cc1ccc(NC(=O)CC(C)C)c(NC(=O)CC(C)C)c1	+
COc1ccc(Cl)cc1N(CC(=O)O)S(C)(=O)=O	-
COc1cccc(C(=O)Nc2ccc(Oc3ccc(Cl)cc3Cl)cc2)c1	-
CCN(Cc1ccccc1)C(=O)C1CCN(CCCc2ccccc2)CC1	+
CC(=O)Nc1ccccc1NC(=O)c1ccc(Cl)c(Cl)c1	-
O=C(Nc1ccc(F)cc1)c1ccc2nc(N3C(=O)c4ccccc4C3=O)sc2c1	-
O=[N+]([O-])c1ccc(CNC2CCCc3ccccc32)cc1 (stereo not given)	-
CC(C)Oc1ccc(C2CC(=O)N(c3ccc(O)c(C(=O)O)c3)C2=O)cc1 (stereo not given)	-
CC(C)(C)c1[nH]nc2c1C(c1cccc(F)c1)C(C#N)=C(N)O2 (stereo not given)	-
CCOc1ccc(OCCCCOc2ccc(C=O)cc2OC)cc1	-
Cc1ccc(CN2CCC(C(=O)N(CCO)Cc3ccccc3)CC2)cc1	-
O=C(Nc1ccc(F)cc1F)c1ccc(CN2CCc3ccccc3C2)cc1	-
Cc1ccc(NC(=O)CSc2nnc(-c3ccc(Cl)cc3Cl)n2N)c(C)c1	+
Cc1cc(N2CCOCC2)nc(NCc2ccccc2)n1	-
O=C(Nc1nccs1)c1ccc(C(=O)c2ccccc2)cc1	-
CC(=O)Nc1cccc(NC(=O)c2ccccc2)c1	-
CCN(CC)S(=O)(=O)c1ccc(OC)c(NC(=O)c2ccc(Cl)cc2[N+](=O)[O-])c1	-
c1ccc(CN2CCC(NC3C4CC5CC(C4)CC3C5)CC2)cc1 (stereo not given)	-
O=C(Nc1cccnc1)Nc1cccc(Cl)c1	-
O=C1CCS(=O)(=O)c2ccccc21	-
CCc1ccc(CN2CCSCC2)cc1	-
COc1ccc(CN2CCN(Cc3ccccc3)CC2)c(OC)c1OC	+
O=C(Nc1cccc(Cl)c1)Nc1c(Cl)cccc1Cl	-
COc1ccc(N(CC(=O)NC(C)(C)C)S(=O)(=O)c2ccccc2[N+](=O)[O-])c(OC)c1	-
O=C(O)C1CCN(C(=O)c2ccc(F)cc2)CC1	+
SMILES	Algae TAG accum
CCN(Cc1ccccc1)C(=O)C1CCNCC1	-
CC(C)c1ccc(OCCOCCN2CCN(C)CC2)cc1	-
Cc1c(NC(=O)C(=O)c2c(-c3ccccc3)cc3ccccn23)c(=O)n(-c2ccccc2)n1C	-
CC(NC(=O)CSc1nnc2c3cc(Br)ccc3n(C)c2n1)c1ccccc1 (stereo not given)	-
O=C(CN1CCCCC1)Nc1ncc(Cc2ccc(F)cc2)s1	+
O=C1C2C3CCC(C3)C2C(=O)N1c1nccs1 (stereo not given)	+
COc1cccc(N(C(C)=O)C2=C(NC3CCCCC3)C(=O)c3ccccc3C2=O)c1	-
O=C(NCCSC1CCCCC1)c1ccc(CN2CCOCC2)cc1	-
Cc1ccc(OCCN2CCOCC2)c(Br)c1	-
CCc1ccc(-c2cc(C(=O)N3CCN(C)CC3)c3ccccc3n2)cc1	-
O=C(CSc1nc2ccccc2s1)Nc1cc(Cl)ccc1Cl	-
COc1ccc(-n2nnnc2SCC(=O)Nc2c(C)cc(C)cc2C)cc1	-
Cc1nc(N2CCOCC2)nc(NC2CCCCC2)c1[N+](=O)[O-]	-
c1ccc(N2CCN(Cc3ccsc3)CC2)cc1	+
CN1CCC(N(C)Cc2cccs2)CC1	-
Cc1ccccc1CN1CCCCC1CO (stereo not given)	-
O=C(NC1CCN(Cc2ccccc2)CC1)c1sc2ccccc2c1Cl	-
CCC(NC(=O)C1C2CCC(C2)C1C(=O)O)c1ccccc1 (stereo not given)	-
CN1CCC(N(C)Cc2cccc(Oc3ccccc3)c2)CC1	+
